This is a sample that favours compounds with a hit; in the whole collection about 2.3% have one here.
Nrf2 inh – Nrf2 pathway inhibition; Potency, µM (titrated, usually from 46 µM), inactives show top-dose activity change, negative = inhibition, actives largely listed as inhibitors; AID 504444; 2.1% of 360,000 active; A549 ARE-Fluc reporter, luciferase luminescence, 18-24 h; note: potency is the fitted concentration of half-maximal effect; % is set by controls: 0 for no effect and ±100 for the full control effect; nearly all actives have a fitted effect of over 60% in size
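A549 ARE_Fluc cells (5000/well, 5% FBS OPTI-MEM) pre-incubated 2 h, then treated with compounds 18-24 h at 37C/5% CO2 in concentration-response. CellTiter-Fluor viability read first; BugLite luciferase luminescence after 15 min at room temperature gives Nrf2 activity.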
A549 tox – kills or reduces viability of A549 cells in Nrf2 counter-screen; AID 504648; Potency, µM (highest dose often 46 µM), without a hit: at the highest dose activity change, negative = cytotoxicity, most hits filed as inhibitors; A549 ARE-Fluc cells, CellTiter-Fluor viability, 18-24 h; 0.16% of 390,000 active; note: potency is the fitted concentration of half-maximal effect; % is set by controls: 0 for no effect and ±100 for the full control effect
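A549 ARE-Fluc cells in 5% FBS OPTI-MEM, 5000 cells/well, rested 2 h then exposed to compounds in concentration-response for 18-24 h at 37 °C. Viability by CellTiter-Fluor fluorescence (Ex 405/Em 525) after 30 min; luciferase luminescence (BugLite, 15 min, RT) read afterwards.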
Nrf2 activator – activates Nrf2 signaling | AREc32 ARE-luciferase reporter (MCF7-derived line), luminescence, 24 h | 0.31% of 410,000 active | Potency, µM (titrated, usually from 46.1 µM), inactives show top-dose activation, actives largely listed as activators; note: potency is the fitted concentration of half-maximal effect; % of control where 0% means no effect; nearly all actives have a fitted effect of over 65% in size
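Cells of the AREc32 ARE-luciferase line are plated in OPTI-MEM containing 5% FBS and left overnight at 37 deg C. Compounds are pinned in, incubation continues 24 hr, and firefly luciferase signal is then measured.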
IL-2 act – activators of IL-2 | activation, % (series mostly up to about 46 µM) | IL-2 activation reporter assay, cell-based qHTS; stimulated with anti-CD3/CD4/CD28 beads; in transgenic mouse T cells | 0.065% of 360,000 active; in the data active = activation above about 50%; inconclusive = mostly about 30% to 49%; note: 0% is about no effect
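First, unstimulated transgenic mouse T cells were exposed to compound for 60 min. Next, anti-CD3/anti-CD4-coated beads with anti-CD28 were added. Finally, after 18 h at 37 degrees C, EGFP and DsRed were imaged.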
Active calls of the source: *; ? = inconclusive; / = not tested or not shown; [ ] = remark or other dose. Unless noted, calls come from the whole dose curve; as a rule, active = well fitted curve in the direction sought with a large enough effect; inconclusive = small, poorly fitted or top-dose-only effect, or another doubt; inactive = no such curve, though single readings can be large; an effect the other way counts as inactive or inconclusive.

SMILES | Nrf2 inh | A549 tox | Nrf2 activator | IL-2 act
CC1(C)CC2CC(C)(CN2S(=O)(=O)c2cccc(C(=O)O)c2)C1 (configuration not stated) | 3% | 0% | 0% | -1
CCOC(=O)c1cccc(NC(=O)c2ncoc2-c2ccco2)c1 | / | 6% | 3% | /
Cc1nc2cc(NS(=O)(=O)c3c(C)c(C)cc(C)c3C)ccc2s1 | 11µM* | ? | 0% | -1
CC1CCN(C(=O)Cn2cc(SCc3ccccc3)c3ccccc32)CC1 | -12% | -2% | 1% | /
Cc1nc2ccc(S(=O)(=O)N(C)CC(=O)Nc3ccc(Br)c(C)c3)cc2s1 | -12% | -2% | 0% | /
Cc1ccc(S(=O)(=O)N2CCN(c3nc(-c4ncccn4)nc4ccccc34)CC2)cc1 | -3% | 2% | / | /
Cc1ccc(/C=C2\Sc3ccccc3C2=O)s1 | 16% | -12% | 11µM* | -2
COc1ccc(COc2ccsc2C(=O)Nc2ccc(Cl)cc2)cc1 | ? | ? | 8.9µM* | 0
Oc1ccc(Br)cc1-c1cc(-c2ccco2)[nH]n1 | / | 3% | 3.5µM* | -2
CCCn1c(N2CCC(Cc3ccccc3)CC2)nc2c1c(=O)[nH]c(=O)n2C | / | ? | 5% | 1
CC(O)CNc1nc2c(c(=O)n(C)c(=O)n2C)n1Cc1cccc(Br)c1 (configuration not stated) | 16µM* | -13% | 1% | -1
CCOC(=O)c1c(NC(=O)c2cc3nc(-c4ccc(OC)cc4)cc(C(F)(F)F)n3n2)sc(C)c1C | / | 14% | 4% | /
CC[n+]1c(/C=C2/C=C(C)CC(C)C2)sc2ccccc21 (configuration not stated) | ? | -23% | 22% | 1
CCc1ccc(CNCc2c(C(=O)O)c(C)n(Cc3c(F)cccc3Cl)c2C)cc1 | -11% | -16% | 7% | /
CCOP(=O)(OCC)C(C)(C)NC(=O)Nc1ccc(Cl)c(Cl)c1 | 23µM* | 2% | 0% | 0
O=C(NN=Cc1c(O)ccc2ccccc12)c1ccc2c(c1)OCO2 | 16µM* | ? | 0% | 0
CC(C)(C)C(=O)Nc1ccc(NC(=O)c2ccco2)nc1 | 2.1µM* | -2% | -2% | -3
Cc1ccc(C(=O)N(Cc2ccc(N(C)C)cc2)Cc2ccco2)cc1 | ? | 1% | 11% | /
Cc1ccc(C)c(NS(=O)(=O)c2ccc3oc(=O)ccc3c2)c1 | -23% | -9% | 0% | -1
c1ccc(CSc2ncnc3sccc23)cc1 | 9% | 0% | 11µM* | 0
Cc1nc2ccc(NS(=O)(=O)c3ccc(Br)cc3)cc2s1 | 15µM* | 0% | 6% | -1
CN1c2ccccc2C(C)(C)C12C=Cc1cc(O)ccc1O2 (configuration not stated) | 21µM* | ? | 12% | -2
Cc1ccc(-n2c(=O)c3cccnc3n2CC(=O)Nc2cccc(C)c2C)cc1 | ? | -5% | 1% | /
COc1ccc(NS(=O)(=O)c2ccc3oc(SC)nc3c2)cc1 | 21µM* | -1% | 3% | -4
CC1CN(C(=O)Nc2ccc(C(=O)NCCc3ccc(Cl)cc3)cc2)c2ccccc2S1 (configuration not stated) | 5% | -4% | 0% | /
SMILES | Nrf2 inh | A549 tox | Nrf2 activator | IL-2 act
CCOc1ccc(-n2c(SCC(=O)N3CCC(C)CC3)nc3c([nH]c4ccccc43)c2=O)cc1 | / | -1% | 1% | /
CN(Cc1ccccc1)Cc1nc2c(c(=O)n(C)c(=O)n2C)n1Cc1ccc(Cl)cc1 | 15µM* | / | 0% | -1
CC(=O)OCC(=O)[C@@]1(O)CC[C@H]2[C@@H]3CCC4=CC(=O)C=C[C@]4(C)[C@H]3C(=O)C[C@@]21C | ? | 0% | 0% | 0
CCOc1ccccc1-c1nc(CN2CCN(C(=O)c3ccco3)CC2)c(C)o1 | -1% | 4% | 0% | -1
CC(=O)N1N=C(c2cccc(NS(=O)(=O)c3ccc(C)cc3)c2)CC1c1ccco1 (configuration not stated) | 23µM* | ? | 0% | -1
NS(=O)(=O)c1ccc(N/N=C/c2ccc[nH]2)c([N+](=O)[O-])c1 | 8.2µM* | -6% | 7% | 1
CN1C(=O)/C(=C/c2ccc(OC(=O)c3ccco3)cc2)SC1=S | 1% | -2% | 3% | 56*
CCN(CC)CCCNC(=O)C(C)n1nc(C)n2c(cc3occc32)c1=O (configuration not stated) | 15% | 0% | 0% | /
CCOc1ccc(CNCc2c(C(=O)O)c(C)n(Cc3ccc(C)cc3)c2C)cc1 | 3% | 0% | 2% | /
